# Screening data as filed in PubChem.
# B2AR arrestin: qHTS assay of beta-arrestin-biased ligands of beta2-adrenergic receptor; Beta-2 adrenergic receptor (Homo sapiens), P07550; beta-arrestin recruitment to beta2AR, cell-based reporter; Potency, µM (doses to about 46.1 µM), for the others: at the top dose activation, actives largely listed as activators; 330,000 compounds, 0.02% hits; AID 492947, 2010; active means well fitted activation curve with a large enough effect; inconclusive means small, poorly fitted or top-dose-only effect;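 further: potency means the concentration at half of the fitted maximal effect; 0% = DMSO controls and full agonism = EC100 isoproterenol or metaproterenol; nearly all actives have a fitted effect of over 65% in size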
# D3 antag: qHTS of D3 Dopamine Receptor Antagonist: qHTS; max response, negative = inhibition, %; D(3) dopamine receptor (Homo sapiens), P35462; D3R cells, DiscoveRx beta-arrestin luminescence, antagonist mode; active compounds read low; 360,000 compounds, 2.5% hits; AID 652054, 2013; in the data active means max response below about -50%; inconclusive means no clear call, values can overlap the other calls; further: on the % scale 0 is the no-effect control and ±100 the full control effect
#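 Cells plated overnight at 1500 cells/well, then exposed to library compounds with dopamine controls for 90 minutes at 37 degrees C. DiscoveRx reagent added for 30–60 minutes at room temperature; luminescence read, quantitative HTS format.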
# TSHR antagonist: Antagonists of the Thyroid Stimulating Hormone Receptor: HTS campaign | TSHR-expressing cells, TSH-stimulated cAMP HTRF, 2 h; active compounds read low | 330,000 compounds, 0.2% hits | AID 504810, 2011 | activity change, negative = inhibition, % at 11.5 µM | Thyrotropin receptor (Homo sapiens), P16473;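 active means activity change below a set negative limit, meaning inhibition stronger than a set level, cut at about -70% in these data; inconclusive means activity change between two set negative limits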; further: on the % scale 0 is the no-effect control and ±100 the full control effect
# Target sequence (P16473 whole entry, looked up): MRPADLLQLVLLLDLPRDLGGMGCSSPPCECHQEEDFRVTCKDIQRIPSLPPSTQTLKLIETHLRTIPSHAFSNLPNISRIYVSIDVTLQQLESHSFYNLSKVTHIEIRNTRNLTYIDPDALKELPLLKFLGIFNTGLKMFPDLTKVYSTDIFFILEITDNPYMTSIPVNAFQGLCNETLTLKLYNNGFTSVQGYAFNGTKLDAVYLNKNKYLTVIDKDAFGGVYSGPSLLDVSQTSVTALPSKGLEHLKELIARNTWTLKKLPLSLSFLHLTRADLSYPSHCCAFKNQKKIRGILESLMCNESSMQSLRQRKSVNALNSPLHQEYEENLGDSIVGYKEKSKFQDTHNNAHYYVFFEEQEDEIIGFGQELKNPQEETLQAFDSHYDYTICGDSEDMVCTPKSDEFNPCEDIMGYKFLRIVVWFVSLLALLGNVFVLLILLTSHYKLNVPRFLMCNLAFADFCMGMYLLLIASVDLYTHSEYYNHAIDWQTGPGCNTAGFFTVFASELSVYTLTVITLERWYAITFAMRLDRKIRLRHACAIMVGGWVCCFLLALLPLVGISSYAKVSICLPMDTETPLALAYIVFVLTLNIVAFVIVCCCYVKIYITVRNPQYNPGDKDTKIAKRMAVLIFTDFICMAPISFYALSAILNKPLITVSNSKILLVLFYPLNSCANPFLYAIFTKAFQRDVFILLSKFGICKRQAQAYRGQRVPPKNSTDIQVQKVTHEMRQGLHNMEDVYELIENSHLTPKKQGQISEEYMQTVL
#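 TSHR-expressing cells, 200/well, pre-treated with compound, then stimulated with EC80 TSH (4nM final) for 2 hours at 37 deg C. cAMP measured by competitive HTRF: anti-cAMP cryptate antibody in lysis buffer plus cAMP-d2, read after 30 minutes at room temperature.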
# DRD3 agonist: qHTS of D3 Dopamine Receptor Agonist: qHTS | D(3) dopamine receptor (Homo sapiens), P35462 | D3R DiscoveRx beta-arrestin cells, luminescence, 90 min | max activation, % | 410,000 compounds, 0.58% hits | AID 652048, 2013; in the data active means max activation above about 30%; further: 0% is about no effect
#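 Agonist mode: compounds and dopamine controls were applied to plated cells for 90 min at 37 degrees C after an overnight attachment at 1500 cells/well. Luminescent read-out followed 30 - 60 minutes at room temperature with DiscoveRx detection reagent.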
# Numbers without * were called inactive; ? = inconclusive; nt = no result shown. This is a sample that favours compounds with a hit; in the whole collection about 2.9% have one here.
SMILES,B2AR arrestin,D3 antag,TSHR antagonist,DRD3 agonist
Cc1ccc(OCC(=O)Nc2ccc(N3CCN(C(=O)c4ccco4)CC3)cc2)cc1C,-1%,6,1,11
CCOC(=O)c1c(C)n(C)c2ccc(OCC(O)CN3CCC(C)CC3)cc12 (centres undefined),-1%,-102*,9,-21
COC(=O)C1=C(C)N(Cc2ccccc2)C(=O)N[C@H]1c1cccs1,-1%,-55*,-7,-5
CCOCCCNC(=O)C(c1ccc(C)cc1)N(Cc1ccc2c(c1)OCO2)C(=O)c1ccc(NC(C)=O)cc1 (centres undefined),nt,nt,nt,20
CCOc1ccccc1NS(=O)(=O)c1ccc2c(c1)CC(C)N2C(=O)C1CCC1 (centres undefined),nt,nt,nt,-3
COCCNC(=O)CN1C(=O)c2cccc3cccc1c23,-2%,6,-127*,4
COc1cc(NC(=O)C2CCCN(S(=O)(=O)c3cn(C)cn3)C2)cc(OC)c1 (centres undefined),nt,nt,nt,4
COc1cccc(N2CCN(CC(=O)Nc3nnc(-c4ccccc4)s3)CC2)c1,0%,12,-19,1
CC(C)[C@@H]1CN=C(N)N1C[C@@H]1CCCN1C[C@H](C)N1C[C@@H](Cc2ccccc2)N(CCc2ccc(Cl)c(Cl)c2)C1=N,-1%,-60*,-5,-20
COc1ccc(-c2ccc(=O)n(CC(=O)NCCc3ccccc3)n2)cc1,nt,nt,nt,6
Cc1ccc(NC(=O)NCCc2c(C)nn(C)c2C)c(Cl)c1,nt,nt,nt,-3
O=C1CCC[C@@H]2C=C[C@H](c3ccc(Br)cc3)[C@H]3CCN1[C@@H]32,nt,-21,nt,-2
CCOC(=O)c1c(C)oc2ncnc(Nc3ccc(OC)cc3OC)c12,nt,nt,nt,0
Cc1cccnc1C(NC(=O)C1CCN(Cc2cn(C)c3ccccc23)CC1)c1ccc(Cl)cc1 (centres undefined),nt,-65*,nt,-23
COc1ccc(Sc2nc(-c3ccccn3)ncc2OC)cc1,0%,3,12,-8
COc1ccc(/C=N/Nc2ccc([N+](=O)[O-])cc2)cc1O,0%,-53*,-13,-10
COC(=O)C(C)Sc1ncnc2c1c(-c1ccccc1)cn2-c1ccc(F)cc1 (centres undefined),nt,nt,nt,20
COc1ccc(C(=O)CSc2nnc(-c3ccco3)n2CC2CCCO2)cc1 (centres undefined),0%,-4,4,-2
COc1cccc(CN(C)C(=O)c2cc(-c3ccc(F)cc3)nc3ccccc23)c1,0%,55,-23,11
Cn1cccc1Cc1nnc(SCC(=O)N2CCCCCC2)n1-c1ccc(F)cc1,0%,2,-1,4
Oc1ccccc1C(Nc1nccs1)c1ccc2cccnc2c1O (centres undefined),?,-8,-5,33*
COc1ccc(C(=S)Nc2ccc(C)cc2)cc1,0%,-67*,-2,-11
COc1ccc(-c2cc(C3CCN(c4cc(Cl)nc(N)n4)CC3)[nH]n2)cc1,0%,21,-45,37*
CC(=O)OCC(=O)Nc1ccc([N+](=O)[O-])cc1Cl,0%,-11,-3,12
CCOC(=O)C1(C)CCN1C(=O)c1cccc(Cl)c1 (centres undefined),nt,0,nt,48*
SMILES,B2AR arrestin,D3 antag,TSHR antagonist,DRD3 agonist
Cc1cccc(-c2nc(S(=O)(=O)c3ccc(F)cc3)c(N3CCN(c4ccccc4)CC3)o2)c1,nt,nt,nt,-7
COc1cccc(N2CCN(C(C)C(=O)NC34CC5CC(CC(C5)C3)C4)CC2)c1 (centres undefined),-1%,-53*,-9,-22
CC(C)COc1cccc(-c2cc(C(=O)N/N=C/c3ccncc3)c3ccccc3n2)c1,0%,66,-6,34*
CCOc1ccccc1C(=O)N1CC(=O)Nc2ccc(Cl)cc2C1c1ccccc1 (centres undefined),nt,nt,nt,-4
COc1ccc(CN2CCc3ccccc3C2)c(OC)c1,-1%,-65*,4,-14
COc1cccc(/C=C2\SC(=O)N(CCC(=O)NNC(=O)c3ccccc3Cl)C2=O)c1,0%,16,2,57*
CCCn1c(O)c(N=NC(=O)CNC(=O)/C=C/c2ccc(OC)cc2)c2ccccc21,0%,-50*,2,-18
Fc1ccccc1C1c2cccn2CCN1C(=S)Nc1ccc(Br)cc1 (centres undefined),0%,-64*,0,-21
CC(=NNC(=S)N1CC2CCC(CC2)C1)c1cccc(C)n1,nt,-73*,nt,1
CCN(CCCNC(=O)CN1C(=O)COc2ccc(S(=O)(=O)N3CCC(C)CC3)cc21)Cc1ccccc1,0%,-74*,10,-18
CC(C)(CNC(=O)C1c2ccccc2-c2ccccc21)N1CCOCC1,7%,1,-82*,5
Cc1cc(C)c2c(-n3cccc3)c(C(=O)NCCc3ccc(Cl)cc3)sc2n1,nt,nt,nt,-7
CCOc1ccc(-n2c(SCC(=O)N3CCOCC3)nc3c([nH]c4ccccc43)c2=O)cc1,nt,nt,nt,-12
O=C1/C(=C/c2cccs2)Cc2ccccc21,4%,-5,4,-1
COc1cc(CCC(C)NCc2ccccc2)ccc1O (centres undefined),0%,-17,15,32*
Cc1cc(C)n2cc(CSc3nnc(SCc4cn5c(C)cc(C)nc5n4)s3)nc2n1,0%,nt,-4,nt
CCCCN(C)CCC(=O)Nc1ccc2c(c1)CCC2,0%,-57*,-5,-15
Cn1c(C(=O)N2CCN(Cc3ccc4c(c3)OCO4)CC2)cc2sccc21,-1%,-96*,-7,-32
CN(C)CCNC(=O)c1cc2c(s1)-c1ccccc1OC2,0%,-81*,41,-13
COc1cc(/C=N/N2CCCCC2)cc([N+](=O)[O-])c1O,-1%,-65*,-10,-11
COC(=O)c1ccccc1NC(=O)CN1C(=O)COc2ccc(Cl)cc21,nt,nt,nt,6
O=C(NCCN1CCCC1)c1ccccc1Cl,0%,-15,-3,-20
COc1ccc2nc(SCC(O)c3cccc(Br)c3)[nH]c2c1 (centres undefined),nt,nt,nt,-4
O=C(CCN1CCCCC1)Nc1ccc(Br)cc1,0%,-69*,15,-13
COc1ccc(F)cc1C(=O)C1CCCN(Cc2ccc(Oc3ncccn3)cc2)C1 (centres undefined),0%,-73*,-6,-12
